# From PubChem BioAssay
# Several values for one entry are separate records, joined by “and”; a condition that tells them apart may be missing. Equal entries are not always repeated. Activity calls are given as the source filed them.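 The calls were made as follows, unless noted: active = inhibition at or above 50% relative to wild type and mutant plate controls; inactive = inhibition below 50%.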
# Assays:
# [1] = inhibitors of TNFa-induced NFkB p65 translocation, primary screen, imaging, HUVEC, MLSMR starter and 10KST1 sets (AID 438;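 active = inhibition above 20% together with a positive visual image hit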;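 also: compound added about 3h40 before a 20 min TNFalpha stimulation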;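 as to inhibition: signal is the nuclear over cytoplasmic p65 intensity ratio per well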); details: HUVEC TNFa-induced p65 nuclear translocation; cell count: measured here: nuclei count (cytotoxicity indicator), at 2.08 µM; inhibition: at 2 µM, stronger effect = higher value, 0% TNFa-plus-vehicle, 100% no-TNFa wells
# [2] = inhibitors of mutant huntingtin aggregation, primary screen, imaging, exon1htt(103Q)mCFP cells, high-content imaging (AID 483;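 active = visual image review flags a hit and inhibition of aggregation exceeds 20%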;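 also: compound exposure lasted 3 days before fixation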;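 as to nuclei count: percent of the per-plate median nuclei count of sample wells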); details: exon1htt(103Q)mCFP cell line, aggregate imaging, at 2 µM; inhibition of aggregation: stronger effect = higher value; nuclei count: measured here: cell count, toxicity
# [3] = inhibitors of E-selectin induction by TNFa, primary screen, imaging, HUVEC, immunofluorescence, MLSMR starter and 10KST1 sets (AID 487;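 active = visually confirmed hit in the image check and inhibition above 20%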;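 as to inhibition: signal is fraction of cell area covered by stained E-selectin grains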;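 as to nuclei count: 100% = median nuclei count of all wells on the same plate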); details: HUVEC TNFalpha-induced E-selectin immunofluorescence imaging, at 2 µM; inhibition: stronger effect = higher value; nuclei count: measured here: cell number, toxicity
# [4] = DUSP6 inhibitors restoring Erk phosphorylation by chemical complementation, primary imaging in DUSP6-transfected HeLa (AID 609;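 active = compounds giving at least 50% inhibition in the cell-based MKP-3 phosphatase rescue imaging test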;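 as to inhibition: phospho-Erk level distribution per well compared with pooled transfected vehicle control wells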); details: HeLa MKP-3 transfected, phospho-Erk imaging KS statistic, at 10 µM, cells stimulated with TPA for 15 min
# [5] = target: Dual specificity protein phosphatase 6 (Homo sapiens) (UniProt Q16828); assay: as above; details: HeLa MKP-3 transfected, phospho-Erk imaging KS statistic; at 10 µM; stronger effect = higher value; cells stimulated with TPA for 15 min
# [6] = target: Voltage-gated potassium channel subunit beta-2 (Rattus norvegicus) (UniProt P62483); assay: KvBeta enzyme negative modulators, primary screen, biochemical, NADPH fluorescence (AID 622;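 active = fluorescence slope higher than the sample average by over 3 SD, cut at about -0.22 in these data, passing the limit was not always enough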;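 also: slope of raw intensity against log time taken from 70 to 1610 s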); details: recombinant KvBeta, 4-cyanobenzaldehyde reduction, at 10 µM, stronger effect = higher value
# [7] = target: Voltage-gated potassium channel subunit beta-2 (Rattus norvegicus) (UniProt P62483); assay: KvBeta positive modulators, primary screen, biochemical, NADPH fluorescence (AID 623;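 active = NADPH fluorescence slope more negative than the mean of all samples by about 3 SD, 99.7% confidence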;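 also: fluorescence intensity change per second fitted from 20 to 320 s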); details: Recombinant KvBeta, NADPH fluorescence decrease slope, 10 min; at 10 µM; stronger effect = lower value
# [8] = target: Alpha-2C adrenergic receptor (Homo sapiens) (UniProt P18825); assay: modulators of alpha2C/GIRK thallium flux, primary screen, cell-based, HEK293 alpha2C/GIRK1/2 (AID 624;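 active = fluorescence slope after compound addition differing from the mean of all screened samples at 99.7% confidence, in either direction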;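 also: slope of fluorescence ratio to pre-addition baseline per second over 15 to 24 s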); details: thallium flux BTC fluorescence, at 10 µM, actives lie on both sides
# [9] = inhibitors of larval lipid processing in zebrafish, primary screen, whole organism, PED6 fluorescence, gall bladder and intestine (AID 686;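 active = a full or partial loss of lipid-probe fluorescence in the fish gall bladder, intestine or both, judged by eye; inactive = no fluorescence loss, or compound toxic to the fish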;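 also: larvae 5 to 7 days old with five fish per well; signal comes from phospholipase A2 cleavage of quenched PED6 carried via bile; overnight exposure to compound and PED6 before scoring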); details: Zebrafish larvae PED6 lipid processing, fluorescence scoring; screened at 20 µM (by protocol)
# [10] = inhibitors of Chlamydomonas gravitaxis, primary screen, whole organism, Chlamydomonas reinhardtii, WT vs cilia-less mutant, absorbance, 96-well (AID 463189); details: OD600 absorbance, 2 days, at 10 µM, stronger effect = higher value;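 also: 0% = wild type cc124 cells in DMSO and 100% = ciliumless bld1 mutant cells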
# [11] = inhibitors of Sendai virus-induced IRF3 signaling, primary screen, TLR/RLR signaling modifier project, cell-based, Sendai virus stimulus, luciferase, 10K MLSCN set (AID 602276;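 active = inhibition at or above 50% at 10 µM; inactive = inhibition below 50%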;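 also: firefly luciferase from ISG56 promoter only with Renilla not read in this screen; 0% = Sendai virus plus DMSO and 100% = medium plus DMSO without virus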); details: HEK293 RL24 IRF3 luciferase reporter, at 10 µM, stronger effect = higher value
# [12] = inhibitors of poly I:C-induced TLR3 signaling, primary screen, cell-based, poly I:C stimulus, luciferase, 10K MLSCN set (AID 602277;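 active = inhibition of the reporter signal at or above 50%; inactive = inhibition below 50%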); details: HEK293-TLR3 RL24 IRF3 luciferase reporter, at 10 µM, stronger effect = higher value
# [13] = measured here: cell density z-score
# [14] = measured here: nuclear c-Myc green intensity z-score
# [15] = measured here: nuclear pErk red intensity z-score, stronger effect = higher value
# Sequence of Voltage-gated potassium channel subunit beta-2 (Rattus norvegicus) (P62483 whole entry, looked up): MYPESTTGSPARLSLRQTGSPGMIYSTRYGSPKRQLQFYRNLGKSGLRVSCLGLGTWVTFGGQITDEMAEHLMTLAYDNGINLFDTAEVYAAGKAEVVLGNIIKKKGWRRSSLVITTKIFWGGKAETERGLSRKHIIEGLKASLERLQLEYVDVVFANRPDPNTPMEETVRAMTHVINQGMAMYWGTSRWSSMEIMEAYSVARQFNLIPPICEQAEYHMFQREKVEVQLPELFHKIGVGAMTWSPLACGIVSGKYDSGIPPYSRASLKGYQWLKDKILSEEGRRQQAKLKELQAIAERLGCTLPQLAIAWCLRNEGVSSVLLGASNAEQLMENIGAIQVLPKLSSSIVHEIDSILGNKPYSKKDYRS
# Sequence of Dual specificity protein phosphatase 6 (Homo sapiens) (Q16828 whole entry, looked up): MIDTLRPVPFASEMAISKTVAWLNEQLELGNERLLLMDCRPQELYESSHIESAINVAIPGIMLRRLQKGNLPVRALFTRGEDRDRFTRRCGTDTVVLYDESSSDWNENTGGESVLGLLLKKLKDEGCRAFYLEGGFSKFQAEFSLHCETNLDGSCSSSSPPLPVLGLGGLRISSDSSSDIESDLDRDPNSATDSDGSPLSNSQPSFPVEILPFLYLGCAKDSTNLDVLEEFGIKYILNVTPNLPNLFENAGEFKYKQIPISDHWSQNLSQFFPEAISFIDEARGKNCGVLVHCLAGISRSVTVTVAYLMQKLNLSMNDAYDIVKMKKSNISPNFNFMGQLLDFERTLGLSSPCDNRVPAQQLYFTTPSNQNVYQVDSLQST
# Sequence of Alpha-2C adrenergic receptor (Homo sapiens) (P18825 whole entry, looked up): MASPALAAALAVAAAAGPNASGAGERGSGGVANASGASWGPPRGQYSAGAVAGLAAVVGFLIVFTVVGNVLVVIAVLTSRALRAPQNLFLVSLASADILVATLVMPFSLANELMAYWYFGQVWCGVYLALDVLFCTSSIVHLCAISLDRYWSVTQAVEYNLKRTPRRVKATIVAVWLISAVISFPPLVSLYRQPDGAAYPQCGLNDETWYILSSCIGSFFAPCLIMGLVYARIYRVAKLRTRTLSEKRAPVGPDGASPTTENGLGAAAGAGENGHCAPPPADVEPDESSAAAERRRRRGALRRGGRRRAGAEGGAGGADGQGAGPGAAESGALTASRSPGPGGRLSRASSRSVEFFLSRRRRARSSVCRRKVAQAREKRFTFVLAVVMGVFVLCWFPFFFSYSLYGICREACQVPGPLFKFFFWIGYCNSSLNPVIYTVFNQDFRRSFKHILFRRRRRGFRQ
SMILES,cell count [1],inhibition [1],inhibition of aggregation [2],nuclei count [2] [%],inhibition [3],nuclei count [3] [%],"z-score [4, 13]","z-score [4, 14]","z-score [4, 15]",inhibition [5],fluorescence slope [6],NADPH fluorescence slope [7],slope [8],outcome [9],inhibition [10],inhibition [11],inhibition [12]
CCCCOc1ccc(C(=O)Nn2cnnc2)cc1,491,-0.8% (inactive),14.2% (inactive),96.9,-83.6% (inactive),100,-0.477,-1.53,-0.77,-8.27% (inactive),-0.32 (inactive),-2.1e-05 (inactive),0.00306 (inactive),inactive,0.154% (inactive),9.75% (inactive),15.4% (inactive)
CC(=O)OC(C)C[N+](C)(C)C (configuration not stated),551,2.7% (inactive),-10.4% (inactive),93.2,-37.2% (inactive),109,-0.162,0.661,-1.46,5.42% (inactive),-0.469 (inactive),-5.5e-06 (inactive),0.0149 (active),inactive,4.19% (inactive) and 8.31% (inactive),8.52% (inactive),29.7% (inactive)
Nc1nc(F)nc2c1ncn2[C@@H]1O[C@H](CO)[C@@H](O)[C@@H]1O,526,-6.8% (inactive),-1.5% (inactive),103,5.4% (inactive),106,-1.32,0.314,0.132,-2.46% (inactive),-0.491 (inactive),-3.9e-05 (inactive),0.00434 (inactive),inactive,-8.17% (inactive),2.74% (inactive),23.7% (inactive)
O=C(O)c1cccnc1Nc1cccc(C(F)(F)F)c1,579,-0.7% (inactive),7.2% (inactive),55.6,-109% (inactive),125,-1.55,-0.913,0.921,3.59% (inactive),-0.507 (inactive),-5.7e-05 (inactive),0.00519 (inactive),inactive,0.869% (inactive) and -7.21% (inactive),17.3% (inactive),24.1% (inactive)
CCc1cn([C@H]2C[C@H](O)[C@@H](CO)O2)c(=O)[nH]c1=O,644,-9.9% (inactive),-3.6% (inactive),102,-69.2% (inactive),120,-0.967,-0.117,0.506,9.37% (inactive),-0.477 (inactive),5.1e-06 (inactive),0.00501 (inactive),inactive,21.4% (inactive),18.1% (inactive),34% (inactive)
O=C(Nc1ccc2c(c1)OCO2)c1cncc(Br)c1,613,-11% (inactive),-11.9% (inactive),87.1,-29.9% (inactive),149,1.08,-0.36,-1.03,19.1% (inactive),-0.419 (inactive),-3.7e-05 (inactive),0.00513 (inactive),inactive,-3.07% (inactive),-15.3% (inactive),-51.1% (inactive)
Oc1c(Cl)cc(Cl)cc1CNc1ccc(Br)cn1,580,-1.3% (inactive),-20.5% (inactive),108,-9.9% (inactive),102,-1.08,0.507,-0.618,-3.5% (inactive),-0.357 (inactive),1.5e-05 (inactive),0.00449 (inactive),inactive,-5.67% (inactive),17% (inactive),20.5% (inactive)
CC1(C)CC(=O)C=C(NCc2ccncc2)C1,623,-5.3% (inactive),-13.1% (inactive),100,-98.8% (inactive),122,1.78,-0.484,-1.6,13.9% (inactive),-0.497 (inactive),-3.5e-05 (inactive),0.00534 (inactive),inactive,-8.68% (inactive),-0.503% (inactive),44.9% (inactive)
COc1ccc(C2CNC(=O)C2)cc1OC1CCCC1 (configuration not stated),595,-1.7% (inactive),-10.3% (inactive),97.8,-59.8% (inactive),124,-1.08,-0.0715,0.178,3.45% (inactive),-0.507 (inactive),-0.000115 (inactive),0.00579 (inactive),inactive,0.165% (inactive) and 12.7% (inactive),15.5% (inactive),0.301% (inactive)
COC(=O)c1cccc(Nc2cc(C)nc(-c3ccccc3O)n2)c1,614,-12.4% (inactive),-1% (inactive),92.7,-86.5% (inactive),118,-0.273,0.157,-0.334,9.91% (inactive),-0.279 (inactive),-1.2e-05 (inactive),0.00663 (inactive),inactive,5.5% (inactive),-10.3% (inactive),-37.2% (inactive)
CCN(CC)c1ccc2c(C)c(-c3ccc(N)cc3)c(=O)oc2c1,446,-5% (inactive),6.3% (inactive),98.2,25% (inactive),149,0.788,0.208,-0.594,-4.78% (inactive),-0.133 (active),0 (inactive),0.00526 (inactive),inactive,55.8% (active),-44% (inactive),-91% (inactive)
CCCC(=O)N(Cc1cc2ccccc2[nH]c1=O)c1ccccc1OC,429,-16.8% (inactive),-1.6% (inactive),94.8,-133% (inactive),166,1.04,-0.344,-0.503,17.7% (inactive),-0.364 (inactive),-8.5e-06 (inactive),0.00461 (inactive),inactive,27.4% (inactive),12% (inactive),14.8% (inactive)
CCCOc1cccc(C2/C(=C(/O)c3ccccc3)C(=O)C(=O)N2CCN(C)C)c1 (configuration not stated),511,-3.9% (inactive),-5.1% (inactive),109,-90.6% (inactive),134,-0.467,0.337,1.7,-0.159% (inactive),-0.431 (inactive),-5.6e-05 (inactive),0.00489 (inactive),inactive,30.4% (inactive),15.1% (inactive),19.2% (inactive)
CN1CCN(/C=N/c2sc3c(c2C#N)CCCCC3)CC1,536,-4.8% (inactive),2.6% (inactive),116,-74.7% (inactive),108,-3.34,0.909,1.9,-4.27% (inactive),-0.42 (inactive),-6e-06 (inactive),0.00496 (inactive),inactive,135% (active),-35.3% (inactive),-83.9% (inactive)
C[C@H]1C[C@@H]2[C@H]([C@@H](O)C[C@@]3(C)[C@H]2CC[C@]3(O)C(=O)CO)[C@@]2(C)C=CC(=O)C=C12,665,-3.7% (inactive),10.3% (inactive),101,-77.5% (inactive),120,1.04,0.95,0.348,7.39% (inactive),-0.512 (inactive),-7.2e-05 (inactive),0.00539 (inactive),inactive,7.13% (inactive),11.3% (inactive),36.5% (inactive)
C[N+]12CCC(CC1)C(OC(=O)C(O)(c1ccccc1)c1ccccc1)C2 (configuration not stated),609,-0.8% (inactive),3.7% (inactive),106,-71.3% (inactive),119,-0.393,-0.0364,0.334,3.45% (inactive),-0.526 (inactive),-2.4e-05 (inactive),0.00456 (inactive),inactive,-10.3% (inactive),6.28% (inactive),21.7% (inactive)
CCCCC[C@H](O)/C=C/[C@H]1C=CC(=O)[C@@H]1C/C=C\CCCC(=O)O,543,-11.1% (inactive),16% (inactive),84.8,-33.9% (inactive),110,1.78,-0.725,-0.854,7.39% (inactive),-0.458 (inactive),-5.4e-05 (inactive),0.00837 (inactive),inactive,5.58% (inactive),-2.27% (inactive),25% (inactive)
CN(C)CCC=C1c2ccccc2CCc2ccccc21,541,-3.1% (inactive),2.1% (inactive),107,-17.7% (inactive),126,0.892,-0.494,0.732,-0.493% (inactive),-0.449 (inactive),-6.5e-05 (inactive),0.00605 (inactive),inactive,6.87% (inactive) and 12.5% (inactive),-9.05% (inactive),51% (active)
C[C@]12CC[C@@H]3c4ccc(O)cc4CC[C@H]3[C@@H]1CC[C@@H]2OC(=O)CCC(=O)O,543,4.6% (inactive),-1.9% (inactive),91.7,-5.8% (inactive),111,-0.479,-0.845,2.04,5.79% (inactive),-0.519 (inactive),-3.4e-05 (inactive),0.0043 (inactive),inactive,-7.26% (inactive),15.4% (inactive),24% (inactive)
Cc1nc(NS(=O)(=O)c2ccccc2)sc1NC(=O)OC(C)C,364,-12.7% (inactive),-9.8% (inactive),108,-118% (inactive),138,-0.163,-0.612,0.551,17.5% (inactive),-0.415 (inactive),1e-05 (inactive),0.00272 (inactive),inactive,16.7% (inactive),2.77% (inactive),9.41% (inactive)
C=CCn1c(SCC(=O)NC23CC4CC(CC(C4)C2)C3)nc(O)cc1=O,629,-3.7% (inactive),-0.4% (inactive),103,-39.7% (inactive),129,-0.394,-0.06,0.754,7.83% (inactive),-0.532 (inactive),-4.2e-05 (inactive),0.00471 (inactive),inactive,12.5% (inactive),17.8% (inactive),24.6% (inactive)
